Source: PubChem BioAssay
The source made the active and inactive calls.

Tests used:
[1] = binders of probe aFSTL3 on microarray, primary screen, stem cell growth factor project, biochemical, small-molecule microarray, fluorescence 635/667 (AID 1064); conditions: higher = more signal;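 further: measures binding of the biotinylated anti-FSTL3 antibody to printed compounds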
[2] = binders from COS7 lysate, DM2A8 probe, primary screen, torsin A project, cell lysate, small-molecule microarray, fluorescence 635/667 (AID 1065); conditions: higher = more signal, COS7 lysate expressing mutant human TOR1A
[3] = binders of probe aFGF2 on microarray, primary screen, stem cell growth factor project, biochemical, small-molecule microarray, fluorescence 635/667 (AID 1067); conditions: higher = more signal;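 further: measures binding of biotinylated aFGF2 protein to printed compounds on slides; z-score merges feature fluorescence and signal-to-noise across triplicate slides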
[4] = binders of probe aFGF10 on microarray, primary screen, stem cell growth factor project, biochemical, small-molecule microarray, fluorescence 635/667 (AID 1071); conditions: higher = more signal;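 further: score merges 667 nm spot intensity and signal to noise from triplicate slides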
[5] = molecular target: Neurogenic locus notch homolog protein 2 (Homo sapiens) (UniProt Q04721); assay: Notch2 binders on small-molecule microarrays, primary screen, biochemical, small-molecule microarray, 635 nm fluorescence, stem cell growth factors (AID 1073); conditions: Notch2 binding, higher = more signal
[6] = molecular target: Pro-neuregulin-1, membrane-bound isoform (Homo sapiens) (UniProt Q02297); assay: NRG1 binders on small-molecule microarrays, primary screen, psychiatric disease protein project, biochemical, small-molecule microarray, fluorescence 635/667 (AID 1075); conditions: NRG1 binding, 635 nm fluorescence, higher = more signal;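 further: score combines 667 nm spot fluorescence with signal to noise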
[7] = tested on: Neuregulin-1 EGF-like domain; assay: binders of neuregulin-1 EGF-like domain, primary screen, biochemical, small-molecule microarray, 635 nm fluorescence (AID 1081); conditions: small-molecule microarray binding, higher = more signal;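 further: binding of the protein to compounds printed on small-molecule microarray slides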
[8] = FRG1 promoter luciferase signal modulators, primary screen, FRG1 inhibition for FSHD, cell-based, C2C12 myotubes, firefly/Renilla luciferase, luminescence (AID 1084); conditions: higher = more signal, called active from +8 up or from −8 down
[9] = binders of probe aFST on microarray, primary screen, stem cell growth factor project, biochemical, small-molecule microarray, fluorescence 635/667 (AID 1086); conditions: higher = more signal;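 further: score merges 667 nm fluorescence with signal-to-noise of each printed compound spot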
[10] = binders of probe aHhip on microarray, primary screen, stem cell growth factor project, biochemical, small-molecule microarray, fluorescence 635/667 (AID 1087); conditions: higher = more signal;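 further: score merges spot fluorescence at 667nm with spot signal to noise ratio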
[11] = tested on: PRMT1 (protein arginine N-methyltransferase 1); assay: PRMT1 binders on small-molecule microarrays, primary screen, biochemical, small-molecule microarray, 635 nm fluorescence (AID 1088); conditions: small-molecule microarray binding, higher = more signal;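 further: binding of Prmt1 protein to compounds spotted on small-molecule microarray slides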
[12] = yeast growth modulation, basal conditions, primary screen, YJM789 clinical isolate, OD600, 24 h (AID 1089);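 further: growth of clinical yeast isolate S. cerevisiae YJM 789 seeded 1000 cells per well; test concentration not given here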; conditions: S. cerevisiae YJM789 growth, higher = more signal, called active from +8 up or from −8 down
[13] = fission yeast growth modulation, primary screen, strain 972, OD600, 24 h, no modulator (AID 1090);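 further: basal condition with compound alone and no growth modifier present; test concentration not given here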; conditions: S. pombe 972 growth, higher = more signal, called active from +8 up or from −8 down
[14] = S. cerevisiae growth modulation with rapamycin, primary screen, strain BY4716, OD600, 96 h (AID 1091); conditions: higher = more signal, called active from +8 up or from −8 down; further: test concentration not given here
[15] = molecular target: Torsin-1A-interacting protein 2 (Homo sapiens) (UniProt Q8NFQ8); assay: LULL1 binders on small-molecule microarray, primary screen, cell lysate, human LULL1 lysate, 635/667 nm fluorescence (AID 1092); conditions: hLULL1 lysate binding, 635 nm fluorescence, higher = more signal;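 further: probe is lysate of COS7 cells overexpressing human LULL1; score merges per-feature 667 nm fluorescence with signal-to-noise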
[16] = E. coli growth modulation, two-sided OD650, primary screen, E. coli filamentation project, strain DRC41, 24 h (AID 1093); conditions: OD650, 24 h, higher = more signal, called active from +8 up or from −8 down;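 further: MC1000 strain lacking acrAB efflux and sulA so SOS filamentation is blocked; test concentration not given here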
[17] = small-molecule microarray binders of probe aLefty2, primary screen, biochemical, biotinylated probe, 635/667 nm fluorescence (AID 1094); conditions: higher = more signal;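 further: score merges spot fluorescence near 667 nm with spot signal-to-noise ratio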
[18] = tested on: Noggin (protein binding on small-molecule microarray); assay: Noggin binders on small-molecule microarray, primary screen, biochemical, 635/667 nm fluorescence (AID 1095); conditions: 635 nm fluorescence, higher = more signal;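 further: score merges 667 nm feature fluorescence with signal to noise over triplicate slides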
[19] = molecular target: Neurogenic locus notch homolog protein 3 (Homo sapiens) (UniProt Q9UM47); assay: NOTCH3 binders on small-molecule microarray, primary screen, biochemical, 635/667 nm fluorescence (AID 1096); conditions: NOTCH3 binding, 635 nm fluorescence, higher = more signal
[20] = small-molecule microarray binders of probe aEGFR, primary screen, biochemical, biotinylated probe, 635/667 nm fluorescence (AID 1097); conditions: higher = more signal;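 further: probe is a biotinylated anti-EGFR antibody binding compounds printed on slides; score combines fluorescence near 667 nm and signal to noise of each spot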

Sequence of Pro-neuregulin-1, membrane-bound isoform (Homo sapiens) (Q02297 whole entry, looked up, the tested form may be a part, canonical isoform): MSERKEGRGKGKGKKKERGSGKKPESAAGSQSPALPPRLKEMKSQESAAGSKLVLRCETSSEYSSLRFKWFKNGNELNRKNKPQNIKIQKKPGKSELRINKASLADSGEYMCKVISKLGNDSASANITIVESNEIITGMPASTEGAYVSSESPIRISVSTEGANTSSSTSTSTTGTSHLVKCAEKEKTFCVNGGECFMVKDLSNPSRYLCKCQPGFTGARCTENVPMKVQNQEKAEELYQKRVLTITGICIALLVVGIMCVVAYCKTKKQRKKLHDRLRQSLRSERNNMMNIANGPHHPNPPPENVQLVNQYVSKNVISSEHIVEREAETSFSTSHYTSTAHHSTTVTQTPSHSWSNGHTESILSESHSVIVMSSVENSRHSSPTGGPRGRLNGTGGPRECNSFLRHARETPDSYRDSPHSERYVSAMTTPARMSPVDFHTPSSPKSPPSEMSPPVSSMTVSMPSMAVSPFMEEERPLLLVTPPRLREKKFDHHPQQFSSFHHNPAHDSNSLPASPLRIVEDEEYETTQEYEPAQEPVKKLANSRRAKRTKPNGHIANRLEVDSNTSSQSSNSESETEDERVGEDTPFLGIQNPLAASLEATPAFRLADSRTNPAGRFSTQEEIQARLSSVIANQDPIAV
Sequence of Torsin-1A-interacting protein 2 (Homo sapiens) (Q8NFQ8 whole entry, looked up): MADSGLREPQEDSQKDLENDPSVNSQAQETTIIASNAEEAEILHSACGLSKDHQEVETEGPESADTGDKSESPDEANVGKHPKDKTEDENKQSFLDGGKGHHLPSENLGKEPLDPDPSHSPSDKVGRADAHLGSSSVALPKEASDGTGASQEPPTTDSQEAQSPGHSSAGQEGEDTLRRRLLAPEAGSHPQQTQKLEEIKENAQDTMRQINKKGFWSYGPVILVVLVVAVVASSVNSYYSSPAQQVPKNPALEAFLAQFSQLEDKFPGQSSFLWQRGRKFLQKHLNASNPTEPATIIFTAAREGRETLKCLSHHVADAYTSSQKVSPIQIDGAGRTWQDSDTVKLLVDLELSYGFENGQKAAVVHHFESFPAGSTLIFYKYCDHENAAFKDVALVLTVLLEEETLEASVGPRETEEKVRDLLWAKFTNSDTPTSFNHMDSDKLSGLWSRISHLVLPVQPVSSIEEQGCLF
Sequence of Neurogenic locus notch homolog protein 2 (Homo sapiens) (Q04721 whole entry, looked up, canonical isoform): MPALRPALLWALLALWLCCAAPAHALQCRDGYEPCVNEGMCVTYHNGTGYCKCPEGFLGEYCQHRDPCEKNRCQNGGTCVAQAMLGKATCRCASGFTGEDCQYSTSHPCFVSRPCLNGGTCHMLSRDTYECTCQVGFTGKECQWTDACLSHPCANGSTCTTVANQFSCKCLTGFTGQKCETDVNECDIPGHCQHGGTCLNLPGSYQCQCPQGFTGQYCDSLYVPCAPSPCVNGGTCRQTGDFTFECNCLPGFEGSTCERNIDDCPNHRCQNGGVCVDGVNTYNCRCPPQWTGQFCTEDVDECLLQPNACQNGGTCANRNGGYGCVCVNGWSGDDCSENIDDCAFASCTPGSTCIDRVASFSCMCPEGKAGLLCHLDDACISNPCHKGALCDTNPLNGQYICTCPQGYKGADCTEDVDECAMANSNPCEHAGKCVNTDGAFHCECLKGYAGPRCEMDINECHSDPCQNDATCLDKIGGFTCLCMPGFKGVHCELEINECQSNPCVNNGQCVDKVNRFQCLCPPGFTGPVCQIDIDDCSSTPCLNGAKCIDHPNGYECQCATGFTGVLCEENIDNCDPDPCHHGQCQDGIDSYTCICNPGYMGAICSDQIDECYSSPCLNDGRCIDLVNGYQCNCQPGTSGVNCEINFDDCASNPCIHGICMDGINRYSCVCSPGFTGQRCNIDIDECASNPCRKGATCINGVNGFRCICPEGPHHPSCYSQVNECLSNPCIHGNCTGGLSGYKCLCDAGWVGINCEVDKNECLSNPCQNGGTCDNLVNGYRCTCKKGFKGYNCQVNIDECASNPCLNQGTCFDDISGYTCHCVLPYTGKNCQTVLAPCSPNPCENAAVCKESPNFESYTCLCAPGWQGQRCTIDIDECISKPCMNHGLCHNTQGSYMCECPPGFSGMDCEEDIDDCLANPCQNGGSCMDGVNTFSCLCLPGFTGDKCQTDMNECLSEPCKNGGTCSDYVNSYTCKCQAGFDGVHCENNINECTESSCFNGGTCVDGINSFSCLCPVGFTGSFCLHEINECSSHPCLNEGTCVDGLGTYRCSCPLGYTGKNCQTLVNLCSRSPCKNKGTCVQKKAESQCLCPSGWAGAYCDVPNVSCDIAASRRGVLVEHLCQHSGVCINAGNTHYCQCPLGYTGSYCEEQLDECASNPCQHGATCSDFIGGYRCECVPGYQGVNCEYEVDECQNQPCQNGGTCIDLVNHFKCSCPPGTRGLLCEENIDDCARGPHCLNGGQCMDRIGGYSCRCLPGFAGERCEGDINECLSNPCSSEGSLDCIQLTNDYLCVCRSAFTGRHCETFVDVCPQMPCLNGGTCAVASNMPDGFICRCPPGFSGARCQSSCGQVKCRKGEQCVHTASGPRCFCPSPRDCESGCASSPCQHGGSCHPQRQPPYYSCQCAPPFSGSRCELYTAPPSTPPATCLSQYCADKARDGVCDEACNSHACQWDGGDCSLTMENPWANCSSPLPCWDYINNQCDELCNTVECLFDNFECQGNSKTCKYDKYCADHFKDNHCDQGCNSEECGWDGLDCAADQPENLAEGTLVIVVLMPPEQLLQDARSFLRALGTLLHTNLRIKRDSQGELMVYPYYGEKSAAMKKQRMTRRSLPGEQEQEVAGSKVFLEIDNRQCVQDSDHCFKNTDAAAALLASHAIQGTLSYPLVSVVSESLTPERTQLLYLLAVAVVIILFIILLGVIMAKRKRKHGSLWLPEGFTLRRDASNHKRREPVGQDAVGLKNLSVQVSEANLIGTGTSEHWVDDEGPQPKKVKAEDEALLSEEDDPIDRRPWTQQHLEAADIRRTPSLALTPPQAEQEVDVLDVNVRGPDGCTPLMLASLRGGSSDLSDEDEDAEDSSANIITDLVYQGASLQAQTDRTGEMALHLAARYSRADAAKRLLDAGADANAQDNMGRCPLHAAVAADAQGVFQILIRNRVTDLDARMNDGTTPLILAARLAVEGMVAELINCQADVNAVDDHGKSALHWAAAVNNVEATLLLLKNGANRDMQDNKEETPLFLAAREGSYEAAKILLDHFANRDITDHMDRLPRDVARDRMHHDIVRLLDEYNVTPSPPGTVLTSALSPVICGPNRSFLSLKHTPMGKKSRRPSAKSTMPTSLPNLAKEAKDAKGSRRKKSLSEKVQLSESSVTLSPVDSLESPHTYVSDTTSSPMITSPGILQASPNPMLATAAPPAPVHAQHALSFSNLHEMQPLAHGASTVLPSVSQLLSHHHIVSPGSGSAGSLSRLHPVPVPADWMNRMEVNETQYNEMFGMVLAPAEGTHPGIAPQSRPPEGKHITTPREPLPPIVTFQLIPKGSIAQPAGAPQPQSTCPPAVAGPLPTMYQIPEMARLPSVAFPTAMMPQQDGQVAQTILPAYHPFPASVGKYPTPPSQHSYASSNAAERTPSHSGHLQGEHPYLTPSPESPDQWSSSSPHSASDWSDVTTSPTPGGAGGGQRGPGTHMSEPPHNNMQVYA

SMILES | composite z-score [1] | composite z-score [2] | composite z-score [3] | composite z-score [4] | composite z-score [5] | composite z-score [6] | composite z-score [7] | z-score [8] | composite z-score [9] | composite z-score [10] | composite z-score [11] | z-score [12] | z-score [13] | z-score [14] | composite z-score [15] | z-score [16] | composite z-score [17] | composite z-score [18] | composite z-score [19] | composite z-score [20]
COC(=O)c1c(CC[C@@H](CO)NC(=O)N2CCC[C@H]2Cn2cc(Cc3ccccc3)nn2)oc(C(C)=O)c1C(=O)OC | -0.506 | 0.268 | -0.0759 | 0.325 | 0.0554 | 0.638 | 1.12 | 0.0223 (inactive) | 0.22 | 0.2 | 1.28 | 0.102 (inactive) | -0.279 (inactive) | -1.45 (inactive) | 3.14 | -0.0178 (inactive) | -0.147 | 0.387 | 0.524 | -0.111
CCCCCCc1nc(C2CC2)cc2c1[Si](C(C)C)(C(C)C)OC2 | 0.355 | -0.376 | -0.14 | -0.715 | -1.13 | -0.526 | -1.17 | 1.19 (inactive) | -0.319 | -0.137 | -0.439 | 0.01 (inactive) | -0.183 (inactive) | 0.0489 (inactive) | -0.908 | -0.772 (inactive) | -0.152 | -0.798 | -0.861 | -0.228
CCOc1cc(C(O)C2C=CC3C(=O)N(c4ccccc4)C(=O)C3N2Nc2ccc(C#N)cc2)ccc1O (stereo not given) | -0.17 | -0.223 | 0.0024 | 0.11 | 1.27 | 1 | 0.836 | 0.163 (inactive) | 0.0472 | 0.0139 | 0.0034 | 0.453 (inactive) | 1.15 (inactive) | 0.726 (inactive) | 3.3 | -0.715 (inactive) | 0.121 | -0.167 | -0.0195 | -0.133
CN(C)c1ccc(C(O)C2C=CC3C(=O)N(c4ccccc4)C(=O)C3N2Nc2ccc([N+](=O)[O-])cc2)cc1 (stereo not given) | 0.155 | 0.456 | 0.0495 | 0.551 | 1.52 | 1.42 | 1.14 | 0.975 (inactive) | 1.63 | 0.0373 | 1.44 | 0.0475 (inactive) | -1.3 (inactive) | 2.39 (inactive) | 2.98 | -0.564 (inactive) | 0.401 | 0.037 | 1.13 | -0.0234
CC1CC/C=C\[C@H]2OC34C=CCN(C(C)C)C(=O)[C@H]3N(CCCCCCO)C(=O)[C@@H]4C2C(=O)O1 (stereo not given in full) | 0.315 | -0.671 | -0.143 | -0.178 | -0.357 | 1.06 | 0.147 | 0.286 (inactive) | -0.856 | -0.304 | -1.25 | -1.39 (inactive) | -0.482 (inactive) | -1.27 (inactive) | -1.42 | 2.5 (inactive) | -0.136 | -0.705 | -0.514 | -0.237
